Measurements from the supplement of paper PMC10849652.
The full data set covers some 7,900 targets. This sample favours those with a hit. About 0.6% of all pairs of compound and target were hits.

Experiments:
Test in all cases: log2 fold change, soluble protein after heating vs DMSO (PISA); higher = thermal stabilisation; K562 cells, 10 uM, 30 min; active = over 0.2 and 3.5 SD of the protein, either way, in both replicates (recomputed)
[1] = compound: CS(=O)(=O)c1ccc(-c2cnc(N)c(C(=O)Nc3ccccc3)n2)cc1
In short: (§1)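 K562 cells at 2×10^6 cells/mL were treated for 30 min with 10 μM compound, and aliquots were heated for 3 min over 48°C-58°C before pooling. Extraction used PBS with 0.5% NP-40 at 4°C, and soluble protein was the supernatant after 21,000xg for 90 min, measured by TMTpro 16plex LC-MS/MS with channel sums equalised. Thermal stability values, relative to control samples and from duplicates, are log2 fold changes.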

crizotinib = compound: C[C@@H](Oc1cc(-c2cnn(C3CCNCC3)c2)cnc1N)c1c(Cl)ccc(F)c1Cl [crizotinib]
In short: as §1

[2] = compound: C[C@@H]1COCCN1C2=NC(=NC(=C2)C3(CC3)S(=O)(=O)C)C4=C5C=CNC5=CC=C4
In short: as §1

[3] = compound: C[C@H](C1=CC=C(C=C1)C(=O)NC2=C3C=CNC3=NC=C2)N
In short: as §1

duvelisib = compound: C[C@H](Nc1ncnc2nc[nH]c12)c1cc2cccc(Cl)c2c(=O)n1-c1ccccc1 [duvelisib]
In short: as §1

gandotinib = compound: Cc1cc(Nc2cc(CN3CCOCC3)c3nc(C)c(Cc4ccc(Cl)cc4F)n3n2)n[nH]1 [gandotinib]
In short: as §1

tozasertib = compound: Cc1cc(Nc2cc(N3CCN(C)CC3)nc(Sc3ccc(NC(=O)C4CC4)cc3)n2)n[nH]1 [tozasertib]
In short: as §1

[4] = compound: Cc1cc(SCc2sc(-c3ccc(C(F)(F)F)cc3)nc2C)ccc1OCC(=O)O
In short: as §1

doramapimod = compound: Cc1ccc(-n2nc(C(C)(C)C)cc2NC(=O)Nc2ccc(OCCN3CCOCC3)c3ccccc23)cc1 [doramapimod]
In short: as §1

ispinesib = compound: Cc1ccc(C(=O)N(CCCN)[C@@H](c2nc3cc(Cl)ccc3c(=O)n2Cc2ccccc2)C(C)C)cc1 [ispinesib]
In short: as §1

bafetinib = compound: Cc1ccc(NC(=O)c2ccc(CN3CC[C@H](N(C)C)C3)c(C(F)(F)F)c2)cc1Nc1nccc(-c2cncnc2)n1 [bafetinib]
In short: as §1

[5] = compound: Cc1cccc(CC(=O)N2CCc3c2ccc(-c2cn(C)c4ncnc(N)c24)c3F)n1
In short: as §1

nilotinib = compound: Cc1cn(-c2cc(NC(=O)c3ccc(C)c(Nc4nccc(-c5cccnc5)n4)c3)cc(C(F)(F)F)c2)cn1 [nilotinib]
In short: as §1

[6] = compound: Cc1nc(Nc2n[nH]c3c2CN(C(=O)N[C@H](CN(C)C)c2ccccc2)C3(C)C)c2sccc2n1
In short: as §1

dasatinib = compound: Cc1nc(Nc2ncc(C(=O)Nc3c(C)cccc3Cl)s2)cc(N2CCN(CCO)CC2)n1 [dasatinib]
In short: as §1

[7] = compound: Cc1ncc(-c2ccnc(Nc3ccc(S(C)(=O)=O)cc3)n2)n1C(C)C
In short: as §1

[8] = compound: Cn1cc(-c2ccc3c(c2)CCN3C(=O)Cc2cccc(C(F)(F)F)c2)c2c(N)ncnc21
In short: as §1

[9] = compound: Cn1cc(-c2ccc3nnc(C(F)(F)c4ccc5ncccc5c4)n3n2)cn1
In short: as §1

tipifarnib = compound: Cn1cncc1[C@@](N)(c1ccc(Cl)cc1)c1ccc2c(c1)c(-c1cccc(Cl)c1)cc(=O)n2C [tipifarnib]
In short: as §1

mubritinib = compound: FC(F)(F)c1ccc(/C=C/c2nc(COc3ccc(CCCCn4ccnn4)cc3)co2)cc1 [mubritinib]
In short: as §1

Measured: log2 fold change

NCAPG (UniProt Q9BPX3)
UniProt Q9BPX3, sequence (Q9BPX3 whole entry, looked up): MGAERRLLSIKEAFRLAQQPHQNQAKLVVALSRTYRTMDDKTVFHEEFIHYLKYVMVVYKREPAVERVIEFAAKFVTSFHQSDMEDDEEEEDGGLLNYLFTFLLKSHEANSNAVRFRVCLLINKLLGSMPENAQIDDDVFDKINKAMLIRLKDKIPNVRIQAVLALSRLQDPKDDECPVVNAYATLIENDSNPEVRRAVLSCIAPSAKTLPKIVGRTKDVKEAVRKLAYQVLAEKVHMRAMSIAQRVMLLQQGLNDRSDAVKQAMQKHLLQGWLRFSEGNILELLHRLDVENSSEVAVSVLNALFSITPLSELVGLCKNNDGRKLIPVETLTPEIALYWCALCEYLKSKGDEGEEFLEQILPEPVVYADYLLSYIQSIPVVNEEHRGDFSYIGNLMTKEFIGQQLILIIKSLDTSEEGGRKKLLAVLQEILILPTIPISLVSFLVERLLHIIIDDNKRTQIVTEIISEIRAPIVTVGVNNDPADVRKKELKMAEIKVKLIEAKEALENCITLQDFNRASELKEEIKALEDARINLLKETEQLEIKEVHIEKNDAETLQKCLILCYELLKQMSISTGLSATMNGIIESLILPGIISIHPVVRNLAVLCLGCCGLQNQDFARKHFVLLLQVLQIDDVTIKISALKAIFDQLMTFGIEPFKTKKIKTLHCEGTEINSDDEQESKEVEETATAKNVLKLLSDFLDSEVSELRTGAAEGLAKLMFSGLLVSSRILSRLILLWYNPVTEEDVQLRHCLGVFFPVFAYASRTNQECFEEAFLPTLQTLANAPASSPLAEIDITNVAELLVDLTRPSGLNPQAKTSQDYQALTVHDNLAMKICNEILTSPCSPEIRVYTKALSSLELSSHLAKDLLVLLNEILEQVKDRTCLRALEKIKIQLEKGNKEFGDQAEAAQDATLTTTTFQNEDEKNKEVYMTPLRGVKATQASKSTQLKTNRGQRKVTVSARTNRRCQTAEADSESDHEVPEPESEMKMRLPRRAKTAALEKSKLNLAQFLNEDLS
inactive: [1] 0.029 | crizotinib -0.031 | [2] 0.034 | [3] 0.034 | duvelisib 0.073 | gandotinib -0.144 | tozasertib 0.115 | [4] 0.071 | doramapimod -0.077 | ispinesib -0.01 | bafetinib 0.076 | [5] 0.06 | nilotinib -0.032 | [6] -0.07 | dasatinib -0.085 | [7] 0.065 | [8] -0.016 | [9] 0.012 | tipifarnib -0.142 | mubritinib -0.003

NRDC isoform 2 (UniProt O43847)
UniProt O43847, sequence (O43847 whole entry, looked up): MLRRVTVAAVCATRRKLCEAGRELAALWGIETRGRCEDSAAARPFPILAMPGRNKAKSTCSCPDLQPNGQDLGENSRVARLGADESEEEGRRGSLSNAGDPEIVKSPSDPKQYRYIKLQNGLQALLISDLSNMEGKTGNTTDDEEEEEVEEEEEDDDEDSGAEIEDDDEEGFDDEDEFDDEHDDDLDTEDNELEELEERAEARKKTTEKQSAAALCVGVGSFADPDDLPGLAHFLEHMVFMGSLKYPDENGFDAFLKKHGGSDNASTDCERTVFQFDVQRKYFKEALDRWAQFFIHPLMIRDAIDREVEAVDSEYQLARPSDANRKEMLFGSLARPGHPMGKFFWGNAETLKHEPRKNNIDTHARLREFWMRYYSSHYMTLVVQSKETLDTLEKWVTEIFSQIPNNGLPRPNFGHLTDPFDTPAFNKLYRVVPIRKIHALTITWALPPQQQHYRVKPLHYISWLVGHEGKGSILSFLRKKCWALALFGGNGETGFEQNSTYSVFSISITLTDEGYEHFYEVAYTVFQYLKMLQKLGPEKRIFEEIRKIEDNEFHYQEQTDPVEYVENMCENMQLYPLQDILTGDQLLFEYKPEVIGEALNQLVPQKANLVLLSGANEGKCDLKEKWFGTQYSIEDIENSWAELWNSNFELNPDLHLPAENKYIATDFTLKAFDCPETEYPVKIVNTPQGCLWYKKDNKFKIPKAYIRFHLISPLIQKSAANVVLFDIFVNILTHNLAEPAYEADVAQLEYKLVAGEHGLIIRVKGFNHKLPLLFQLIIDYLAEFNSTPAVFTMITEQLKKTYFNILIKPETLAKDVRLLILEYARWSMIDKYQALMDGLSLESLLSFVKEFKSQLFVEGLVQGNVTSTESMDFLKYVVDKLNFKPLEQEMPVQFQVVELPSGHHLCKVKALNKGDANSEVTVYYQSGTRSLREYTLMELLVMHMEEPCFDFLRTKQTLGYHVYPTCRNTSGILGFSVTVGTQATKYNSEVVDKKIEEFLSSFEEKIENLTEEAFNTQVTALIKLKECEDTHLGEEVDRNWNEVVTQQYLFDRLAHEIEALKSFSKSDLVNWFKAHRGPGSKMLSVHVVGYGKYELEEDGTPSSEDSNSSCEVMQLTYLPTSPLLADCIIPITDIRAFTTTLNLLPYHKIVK
inactive: [1] 0.034 | crizotinib -0.065 | [2] 0.054 | [3] -0.034 | duvelisib 0.008 | gandotinib -0.029 | tozasertib 0.02 | [4] 0.089 | doramapimod -0.036 | ispinesib -0.022 | bafetinib 0.022 | [5] 0.072 | nilotinib -0.019 | [6] -0.023 | dasatinib -0.133 | [7] 0.011 | [8] -0.01 | [9] -0.044 | tipifarnib -0.129 | mubritinib 0.088

NTMT1 (UniProt Q9BV86)
UniProt Q9BV86, sequence (Q9BV86 whole entry, looked up): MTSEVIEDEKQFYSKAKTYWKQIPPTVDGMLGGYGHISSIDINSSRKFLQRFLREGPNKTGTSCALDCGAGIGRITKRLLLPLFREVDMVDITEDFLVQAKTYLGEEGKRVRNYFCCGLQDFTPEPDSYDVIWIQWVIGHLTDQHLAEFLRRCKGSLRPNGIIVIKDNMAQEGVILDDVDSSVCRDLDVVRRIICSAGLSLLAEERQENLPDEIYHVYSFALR
inactive: [1] 0.128 | crizotinib 0.039 | [2] 0.074 | [3] -0.029 | duvelisib 0.054 | gandotinib 0.093 | tozasertib 0.067 | [4] 0.021 | doramapimod 0.071 | ispinesib 0.02 | bafetinib 0.009 | [5] 0.068 | nilotinib 0.056 | [6] 0 | dasatinib -0.036 | [7] 0.023 | [8] 0.073 | [9] 0.076 | tipifarnib 0.043 | mubritinib 0.138

NAPG (UniProt Q99747)
UniProt Q99747, sequence (Q99747 whole entry, looked up): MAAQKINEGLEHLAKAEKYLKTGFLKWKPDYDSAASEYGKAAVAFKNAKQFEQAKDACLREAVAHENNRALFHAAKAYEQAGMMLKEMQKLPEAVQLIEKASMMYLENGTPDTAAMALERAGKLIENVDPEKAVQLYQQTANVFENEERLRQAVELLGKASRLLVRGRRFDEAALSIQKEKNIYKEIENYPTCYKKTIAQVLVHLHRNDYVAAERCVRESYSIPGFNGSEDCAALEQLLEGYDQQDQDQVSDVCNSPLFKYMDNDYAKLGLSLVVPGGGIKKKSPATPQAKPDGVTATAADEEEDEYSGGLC
inactive: [1] 0.045 | crizotinib -0.029 | [2] 0.045 | [3] -0.098 | duvelisib 0.054 | gandotinib -0.046 | tozasertib 0.126 | [4] 0.143 | doramapimod -0.05 | ispinesib 0.025 | bafetinib 0 | [5] 0.128 | nilotinib -0.057 | [6] -0.157 | dasatinib -0.133 | [7] -0.011 | [8] 0.034 | [9] 0.033 | tipifarnib -0.094 | mubritinib 0.062

OTUD4 (UniProt Q01804)
UniProt Q01804, sequence (Q01804 whole entry, looked up): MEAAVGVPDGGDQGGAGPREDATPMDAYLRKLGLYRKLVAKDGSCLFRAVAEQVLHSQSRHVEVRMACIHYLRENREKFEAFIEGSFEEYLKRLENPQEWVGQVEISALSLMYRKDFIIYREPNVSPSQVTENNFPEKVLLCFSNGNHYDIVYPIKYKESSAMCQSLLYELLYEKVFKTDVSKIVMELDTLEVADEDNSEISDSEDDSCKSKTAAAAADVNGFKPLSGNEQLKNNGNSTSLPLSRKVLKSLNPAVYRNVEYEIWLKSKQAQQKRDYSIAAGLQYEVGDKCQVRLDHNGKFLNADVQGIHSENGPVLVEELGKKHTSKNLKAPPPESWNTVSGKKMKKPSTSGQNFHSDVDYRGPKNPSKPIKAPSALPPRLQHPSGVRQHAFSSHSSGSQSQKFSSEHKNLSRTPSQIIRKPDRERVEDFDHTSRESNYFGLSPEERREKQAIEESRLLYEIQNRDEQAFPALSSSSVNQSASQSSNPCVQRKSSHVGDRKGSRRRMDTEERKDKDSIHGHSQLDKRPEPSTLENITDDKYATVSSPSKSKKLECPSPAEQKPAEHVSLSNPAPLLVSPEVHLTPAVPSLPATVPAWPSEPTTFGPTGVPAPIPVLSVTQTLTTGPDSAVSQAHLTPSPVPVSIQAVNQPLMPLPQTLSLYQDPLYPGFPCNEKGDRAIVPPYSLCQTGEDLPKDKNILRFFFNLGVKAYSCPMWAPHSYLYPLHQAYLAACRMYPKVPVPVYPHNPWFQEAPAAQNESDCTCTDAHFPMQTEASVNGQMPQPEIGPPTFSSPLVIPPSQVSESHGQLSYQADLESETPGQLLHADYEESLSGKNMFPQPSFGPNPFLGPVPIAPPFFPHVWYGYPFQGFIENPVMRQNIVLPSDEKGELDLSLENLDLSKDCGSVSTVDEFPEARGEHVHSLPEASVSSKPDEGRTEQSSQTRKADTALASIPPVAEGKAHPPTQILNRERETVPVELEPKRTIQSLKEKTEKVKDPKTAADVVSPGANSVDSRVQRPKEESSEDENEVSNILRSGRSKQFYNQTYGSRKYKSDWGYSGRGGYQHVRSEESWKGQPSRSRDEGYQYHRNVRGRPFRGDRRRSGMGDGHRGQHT
inactive: [1] 0.018 | crizotinib -0.001 | [2] -0.094 | [3] 0.106 | duvelisib -0.073 | gandotinib 0.059 | tozasertib 0.034 | [4] -0.001 | doramapimod 0.052 | ispinesib -0.034 | bafetinib 0.069 | [5] -0.016 | nilotinib 0.037 | [6] -0.039 | dasatinib 0.046 | [7] -0.077 | [8] -0.082 | [9] -0.09 | tipifarnib 0.064 | mubritinib -0.024

MTOR (UniProt P42345)
inactive: [1] 0.003 | crizotinib -0.23 | [2] 0.08 | [3] 0.06 | duvelisib 0.025 | gandotinib -0.138 | tozasertib 0.044 | [4] 0.024 | doramapimod 0.001 | ispinesib -0.184 | bafetinib -0.018 | [5] 0.014 | nilotinib -0.158 | [6] 0.068 | dasatinib -0.166 | [7] -0.069 | [8] 0.004 | [9] 0.037 | tipifarnib -0.12 | mubritinib 0.068

MTHFS (UniProt P49914)
UniProt P49914, sequence (P49914 whole entry, looked up): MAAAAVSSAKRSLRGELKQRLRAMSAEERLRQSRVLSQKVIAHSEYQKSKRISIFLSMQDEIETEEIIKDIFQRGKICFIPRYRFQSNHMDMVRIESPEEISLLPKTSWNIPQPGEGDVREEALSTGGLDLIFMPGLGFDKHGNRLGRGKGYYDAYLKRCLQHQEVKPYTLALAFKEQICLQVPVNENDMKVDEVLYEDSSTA
inactive: [1] 0.103 | crizotinib -0.026 | [2] 0.117 | [3] -0.098 | duvelisib -0.023 | gandotinib -0.021 | tozasertib 0 | [4] 0.037 | doramapimod 0.013 | ispinesib 0.046 | bafetinib 0.074 | [5] 0.014 | nilotinib 0.154 | [6] 0.045 | dasatinib -0.094 | [7] 0.003 | [8] 0.032 | [9] -0.008 | tipifarnib 0.001 | mubritinib 0.045

NA, A0A096LPI6
inactive: [1] -0.014 | crizotinib 0.079 | [2] 0.03 | [3] -0.015 | duvelisib 0.018 | gandotinib 0.04 | tozasertib -0.034 | [4] -0.051 | doramapimod -0.038 | ispinesib 0.047 | bafetinib -0.076 | [5] -0.043 | nilotinib 0 | [6] -0.007 | dasatinib -0.005 | [7] -0.04 | [8] -0.003 | [9] -0.028 | tipifarnib -0.038 | mubritinib 0.024
